The values that follow come from PubChem BioAssay AID1345085 (National Center for Advancing Translational Sciences (NCATS), 2018).

Inconclusive results are not listed. A call without a number means that no potency is given here. Calls of active or inactive are those of the source. The call rests on the fitted dose curve; in most records, active means well fitted cell-killing curve with a large enough effect; inconclusive means small, poorly fitted or top-dose-only effect, or effect the other way; inactive means no such curve, though single readings can be large or run the other way.
Potency means the concentration at half of the fitted maximal effect.

For this test, the system named is SW626. Put plainly: Confirmatory qHTS for gynecologic anti-cancer compounds from libraries of approved drugs and bioactive compounds. Further: nearly all actives have a fitted effect of over 55% in size. Conditions: gynecologic cancer cell panel viability, ATPlite luminescence, 48 h; series mostly up to 57.6 µM. The essentials: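 1,000 cells/well; 16 h pre-incubation 37 C, 5% CO2; pin-transferred cpd in DMSO, 11 conc (1:3), 57.5 uM–0.977 nM; 48 h; ATPlite, 15 min RT; luminescence → IC50.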
In general terms: qHTS replaces the single test concentration by a dilution series.
Turning to `O=c1cc(CN2CCOCC2)occ1OCCCCCSc1ccnc2cc(C(F)(F)F)ccc12`, the Potency result was “inactive”.

For the compound `C=CC(=O)Nc1cccc(Oc2nc(Nc3ccc(N4CCN(C)CC4)cc3)ncc2Cl)c1`, the Potency was 24.3 µM (active).

For the compound `C[C@@]1(C(=O)Nc2ccc(F)nc2)CCCN1c1nc(Nc2cc(C3CC3)[nH]n2)c2cccn2n1`, the Potency result was “inactive”.

As for `CNC1CCC(N(Cc2cccc(-c3ccncc3)c2)C(=O)c2sc3ccccc3c2Cl)CC1` (stereo not drawn), the Potency was 30.6 µM (active).

Turning to `O=C(c1ccc(F)c(F)c1Nc1ccc(I)cc1F)N1CC(O)([C@@H]2CCCCN2)C1`, the Potency was 9.68 µM (active).

In the case of `Cc1cc(Nc2cc(N3CCN(C)CC3)nc(/C=C/c3ccccc3)n2)n[nH]1`, the Potency is 21.7 µM (active).

In the case of `c1cc(N[C@@H]2CCNC2)nc(-c2cnc3ccc(-c4cn[nH]c4)cn23)c1`, the Potency result is “inactive”.

With `O=C(O)c1ccc(Nc2ncc3c(n2)-c2ccc(Cl)cc2C(c2c(F)cccc2F)=NC3)cc1`, the Potency result was “inactive”.

As to `OCc1ccc(-c2ccc(-c3ccc(CO)s3)o2)s1`, the Potency was 10.6 µM (active).

In the case of `O=C(Nc1cccnc1)N1CCC(Cc2cccc(Oc3ccc(C(F)(F)F)cn3)c2)CC1`, the Potency entry was “inactive”.

In the case of `COc1cc(N2CCC(N)CC2)ccc1Nc1ncc(Cl)c(-c2c[nH]c3ccccc23)n1`, the Potency was 21.7 µM (active).

Turning to `O=C(CCCCCCNC(=O)c1cnc(N(c2ccccc2)c2ccccc2)nc1)NO`, the Potency was 7.69 µM (active).

`CCOc1ccc(Nc2nc(-c3c(C)nc4ccccn34)cs2)cc1`: the Potency result was “inactive”.

Consider `COc1ccc(CCC(=O)c2c(O)cc(O[C@@H]3O[C@H](CO)[C@@H](O)[C@H](O)[C@H]3O[C@@H]3O[C@@H](C)[C@H](O)[C@@H](O)[C@H]3O)cc2O)cc1O`, for which the Potency entry is “inactive”.

Take `Cc1ccc(C(N)=O)cc1Nc1nccc(-c2cn(C(C)C)c3cnccc23)n1`: the Potency entry is “inactive”.

For the compound `COc1c(C)c2c(c(O)c1C/C=C(\C)CCC(=O)OCCN1CCOCC1)C(=O)OC2`, the Potency entry was “inactive”.

Take `Cc1ccc(C(=O)N(CCCN)C(c2oc3cc(Cl)ccc3c(=O)c2Cc2ccccc2)C(C)C)cc1` (stereo not drawn): the Potency is 24.3 µM (active).

As to `Cc1cnc(Nc2cccc(CN3CCOCC3)c2)nc1Nc1cccc(S(=O)(=O)NC(C)(C)C)c1`, the Potency was 24.3 µM (active).
